Most compounds without a hit are left out; they make up all but 1% or so of the library.
TRb SRC2 PPI – disrupts binding of human TR beta to SRC2. P10828. TRbeta-SRC2 peptide binding, fluorescence polarization; receptor liganded with 1 µM T3. Potency, µM (highest dose often 106 µM), inactives show top-dose activity change, negative = inhibition, hits mostly inhibitors. 280,000 tested, 0.065% active. AID 1469;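 further: potency means the concentration at half of the fitted maximal effect; plate controls were bound peptide for no effect and peptide without receptor for full effect; nearly all actives have a fitted effect of over 50% in size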
Target sequence (P10828 whole entry, looked up): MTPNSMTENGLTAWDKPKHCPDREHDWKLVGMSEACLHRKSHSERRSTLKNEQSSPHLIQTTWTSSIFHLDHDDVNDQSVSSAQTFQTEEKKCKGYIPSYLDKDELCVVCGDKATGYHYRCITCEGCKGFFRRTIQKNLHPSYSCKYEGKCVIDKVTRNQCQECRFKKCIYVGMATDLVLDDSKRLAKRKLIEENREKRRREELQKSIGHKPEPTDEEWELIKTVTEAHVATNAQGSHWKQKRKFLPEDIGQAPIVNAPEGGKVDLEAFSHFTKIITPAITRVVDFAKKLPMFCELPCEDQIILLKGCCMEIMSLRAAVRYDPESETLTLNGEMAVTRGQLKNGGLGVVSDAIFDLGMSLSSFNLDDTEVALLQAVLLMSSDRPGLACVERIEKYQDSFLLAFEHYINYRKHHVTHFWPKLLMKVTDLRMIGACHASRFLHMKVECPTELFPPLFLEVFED
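Quantitative HTS by FP: 0.6 uM TRb LBD, 20 nM labeled SRC2 20-mer, 1 uM T3, 5% DMSO; 5 hr ambient incubation; % activity per concentration and potencies from concentration series.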
TCR activator – T cell receptor activation | AID 504894 | 330,000 tested, under 10 active | Potency, µM (highest dose often 9.22 µM), inactives show at the top dose activation of IL-2 secretion, usual class: activators | primary human leukocytes, anti-CD3, IL-2 HTRF, 48 h; further: % of control where 0% means no effect
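1) Mix primary human leukocytes, a-CD3 beads and compound. 2) Incubate 48 hr. 3) Add HTRF IL-2 reagents (a-IL-2-K, a-IL-2-d2).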
TR SRC2 fluor cs – alters Texas Red total fluorescence, flagging assay interference; TRb/SRC2 Texas Red total fluorescence interference; Potency, µM (top dose mostly 106 µM), for inactives: at the highest dose fluorescence change, negative = quenching; 280,000 tested, 0.29% active; AID 1479; active means well fitted curve in either direction with a large enough effect; inconclusive means small, poorly fitted or top-dose-only effect; further: potency means the concentration at half of the fitted maximal effect; on the % scale 0 is the no-effect control and ±100 the full control effect
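Flags fluorescent or light-absorbing compounds by total fluorescence, S + 2P, at 555 nm excitation and 632 nm emission. Mixture: 20 nM Texas Red SRC2 peptide, 0.6 uM human TRb LBD, 1 uM T3, 5% DMSO; compound exposure 5 h at ambient temperature.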
NPSR antag – antagonists of human neuropeptide S receptor cAMP signaling; CHO-NPSR cells, cAMP TR-FRET, antagonist mode; Potency, µM (highest dose often 38.3 µM), without a hit: at the top dose activity change, negative = inhibition, most hits filed as inhibitors; 220,000 tested, 1% active; AID 1461; further: potency means the concentration at half of the fitted maximal effect; on the % scale 0 is the no-effect control and ±100 the full control effect; nearly all actives have a fitted effect of over 50% in size
TSHR antag – blocks TSH signaling through the human TSH receptor | TSHR-expressing cells, TSH-stimulated cAMP HTRF, 2 h; hits give low values | activity change, negative = inhibition, % at 11.5 µM | 330,000 tested, 0.2% active;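 active means activity change below a set negative limit, meaning inhibition stronger than a set level, cut at about -70% in these data; inconclusive means activity change between two set negative limits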; further: on the % scale 0 is the no-effect control and ±100 the full control effect
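Inhibition of cAMP made by TSHR-expressing cells under TSH stimulation (4nM final, EC80; 2 h, 37 deg C) is quantified with a one-step lysis HTRF kit, anti-cAMP cryptate versus cAMP-d2.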
FBPA coupling cs – counter-screen for Giardia aldolase inhibitors: coupling enzyme system. activity change, negative = inhibition, % at 58.2 µM, hits read low. 290,000 tested, 0.67% active. coupling enzyme system counterscreen, AmpLite Red fluorescence. AID 2472; in the data active means activity change below about -30%; further: on the % scale 0 is the no-effect control and ±100 the full control effect
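First, compound is pin-transferred into glyceraldehyde-3-phosphate coupling-enzyme reagent at 57.5 uM final and held 10 min at RT. Next, substrate, coupling system and AmpLite Red are added. After 20 min RT, fluorescence (525/598 nm) is read.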
* = called active by the depositor; [ ] = dose if it differs, or a comment. Unless noted, the call rests on the fitted dose curve; in most records, active means well fitted curve in the direction sought with a large enough effect; inconclusive means small, poorly fitted or top-dose-only effect, or another doubt; inactive means no such curve, though single readings can be large; an effect the other way counts as inactive or inconclusive.

Screening CC(=O)C1=C(C)OC(N)=C(C#N)C1c1ccco1 (configuration not stated) returned TRb SRC2 PPI -2%, TCR activator -12%, TR SRC2 fluor cs 0%, NPSR antag -6%[46.1 µM], TSHR antag -1 and FBPA coupling cs -16.
Cn1c(/N=C/c2c(O)ccc3ccccc23)nc2ccccc21 was read as TRb SRC2 PPI 16%, TCR activator -4%, TR SRC2 fluor cs 1%, NPSR antag -18%[46.1 µM], TSHR antag 61 and FBPA coupling cs -79*.
For Cn1nnnc1SCCCNCc1cccc(OCc2ccc(F)cc2)c1 the results were TRb SRC2 PPI -26% and TR SRC2 fluor cs 0.89µM*[quencher].
Screening CN(C)Cc1cc(O)c(CN(C)C)cc1O returned TRb SRC2 PPI -26%, TCR activator -1%, TR SRC2 fluor cs inconclusive, NPSR antag 5%, TSHR antag 9 and FBPA coupling cs -32*.
`CC(C)(C)SCCNC(=O)CN1C(=O)c2cccc3cccc1c23` gave TCR activator 1%, TSHR antag -6 and FBPA coupling cs 0.
For COc1cccc(N/N=C/c2cccc(Br)c2O)c1 the results were TRb SRC2 PPI -1%, TCR activator -2%, TR SRC2 fluor cs -2%, NPSR antag -14%, TSHR antag -4 and FBPA coupling cs 3.
Screening CCOc1ccc(Oc2nc(NCC(C)C)nc(NC(C)(C)C)n2)nn1 returned TRb SRC2 PPI -4% and TR SRC2 fluor cs 0%.
`CCCCn1cnc2cc(NCc3ccccc3Cl)ccc21` gave TRb SRC2 PPI -23%[53 µM] and TR SRC2 fluor cs 0.063µM*[quencher].
For O=C(Nc1ccc(N2CCOCC2)cc1N1CCOCC1)c1ccc([N+](=O)[O-])cc1 the results were TRb SRC2 PPI -3%, TCR activator -3%, TR SRC2 fluor cs 1%, NPSR antag -12%[46.1 µM], TSHR antag -16 and FBPA coupling cs 2.
Cc1ccc(Cl)cc1NC(=O)C(NS(=O)(=O)c1cccc2nsnc12)c1ccccc1 (configuration not stated) was read as TRb SRC2 PPI -8% and TR SRC2 fluor cs -2%.
Cc1nn(CC(O)CN2c3ccccc3Sc3ccccc32)c(C)c1Br (configuration not stated) was read as TRb SRC2 PPI 10%, TCR activator 8%, TR SRC2 fluor cs -2%, NPSR antag 6.3µM*, TSHR antag 2 and FBPA coupling cs -6.
NS(=O)(=O)c1ccc(NC2=CC(=O)C(=O)c3ccccc32)cc1 was read as TCR activator 1%, TSHR antag -12 and FBPA coupling cs -71*.
`CC(C)(C)c1ccc(-c2nnc(-c3ccccc3NC(=O)c3ccc(F)cc3F)o2)cc1` gave TRb SRC2 PPI -10% and TR SRC2 fluor cs 2%.
For CC1(C)CCC(=O)c2ccccc21 the results were TCR activator -3%.
Screening Cc1cc(C)c(S(=O)(=O)Nc2ccc[nH]c2=O)c(C)c1 returned TRb SRC2 PPI 5%, TCR activator -1%, TR SRC2 fluor cs -3%, NPSR antag -5%[46.1 µM], TSHR antag 3 and FBPA coupling cs -72*.
N#Cc1c(N2CCN(c3ccc(F)cc3)CC2)nc(N)c2c(N)nc3c(c12)CC(=O)N3C1CC1 was read as TRb SRC2 PPI -5%, TCR activator -5%, TR SRC2 fluor cs 0%, NPSR antag -10%, TSHR antag 14 and FBPA coupling cs -16.
For CCCCC1=CC2=CC(=O)C(C)(OC(=O)CC)C(=O)C2=CN1CC(C)C (configuration not stated) the results were TRb SRC2 PPI 6%[11.2 µM], TCR activator 8%, TR SRC2 fluor cs 0%[11.2 µM], NPSR antag 2%, TSHR antag -10 and FBPA coupling cs -13.
CC(C)c1ccc(N2C(=O)CSC23C(=O)N(C)c2ccccc23)cc1 (configuration not stated) was read as TRb SRC2 PPI -12% and TR SRC2 fluor cs -2%.
For Cc1nc2cc(C(=O)NCCC3=CCCCC3)ccc2n1-c1ccc(Br)cc1 the results were TRb SRC2 PPI -8% and TR SRC2 fluor cs -3%.
Screening Cc1cc(C(C)(C)C)oc1C(=O)N(CC(=O)NC1CCCC1)Cc1ccccc1Cl returned TRb SRC2 PPI 3%, TCR activator -3%, TR SRC2 fluor cs -2%, NPSR antag 7.9µM*, TSHR antag -35 and FBPA coupling cs -1.
For Cc1ccc(S(=O)(=O)NC2=C(N3CCN(c4ccccc4F)CC3)C(=O)c3ccccc3C2=O)cc1 the results were TRb SRC2 PPI -7%, TCR activator 1%, TR SRC2 fluor cs -2%, NPSR antag -26%[46.1 µM], TSHR antag -10 and FBPA coupling cs -27.
`CCOC(=O)c1c(OCC)[nH]c2c1cc(O)c1ccccc12` gave TRb SRC2 PPI 4%, TCR activator 3%, TR SRC2 fluor cs -7%, NPSR antag -18%[46.1 µM], TSHR antag -6 and FBPA coupling cs -49*.
For O=S(=O)(c1ccc2c(c1)OCCO2)C1CCC(O)CC1 (configuration not stated) the results were TSHR antag -2.
C=CC(C1=CC(=O)C(OC)=C(OC)C1=O)c1ccccc1 (configuration not stated) was read as TRb SRC2 PPI -3%, TR SRC2 fluor cs -1% and FBPA coupling cs -80*.
Cc1c(Cl)cccc1N/C(=N/S(=O)(=O)c1cccs1)c1ccccc1 was read as TRb SRC2 PPI -7%, TCR activator 7%, TR SRC2 fluor cs -1%, NPSR antag 39%, TSHR antag -10 and FBPA coupling cs 2.
O=C(NNC(=O)c1ccc(NC(=O)c2ccccc2)cc1)c1ccc(F)cc1 was read as TCR activator 15%, TSHR antag -10 and FBPA coupling cs 0.
`O=C1C2=C(S[C@@H]3O[C@H](CO)[C@@H](O)[C@H](O)[C@H]3O2)C(=O)c2ccccc21` gave TRb SRC2 PPI 3%, TR SRC2 fluor cs -1% and FBPA coupling cs -40*.
For CN(C)c1nc(=O)n(C2CCC(O)CC2)c(=O)n1C (configuration not stated) the results were TRb SRC2 PPI 0%[201 µM] and TR SRC2 fluor cs 0%[201 µM].
Screening CC(C)Cn1c(=O)c2sccc2n2c(CCCC(=O)N3CCN(c4ccc(F)cc4)CC3)nnc12 returned TRb SRC2 PPI 3% and TR SRC2 fluor cs -2%.
CCCCC1=CC2=C(c3ccco3)C(=O)C(C)(OC(=O)c3ccc(OC)cc3)C(=O)C2=CN1C1CCCCC1 (configuration not stated) was read as TRb SRC2 PPI 7%[11.2 µM], TCR activator -59%, TR SRC2 fluor cs 1%[11.2 µM], NPSR antag 10µM*, TSHR antag -10 and FBPA coupling cs -17.
Screening CC1(C)N([O-])c2cc([N+](=O)[O-])ccc2[N+]1=O returned TRb SRC2 PPI -2%, TCR activator 1%, TR SRC2 fluor cs -4%, NPSR antag 2%[7.67 µM], TSHR antag -3 and FBPA coupling cs -63*.

Screening data: PubChem, National Center for Advancing Translational Sciences (NCATS)
